DRD3 agonist: qHTS of D3 Dopamine Receptor Agonist: qHTS; D3R DiscoveRx beta-arrestin cells, luminescence, 90 min; max activation, %; hit rate 0.58% among 410,000; AID 652048, 2013; in the data active = max activation above about 30%; note: 0% is about no effect
Target sequence (P35462 whole entry, looked up): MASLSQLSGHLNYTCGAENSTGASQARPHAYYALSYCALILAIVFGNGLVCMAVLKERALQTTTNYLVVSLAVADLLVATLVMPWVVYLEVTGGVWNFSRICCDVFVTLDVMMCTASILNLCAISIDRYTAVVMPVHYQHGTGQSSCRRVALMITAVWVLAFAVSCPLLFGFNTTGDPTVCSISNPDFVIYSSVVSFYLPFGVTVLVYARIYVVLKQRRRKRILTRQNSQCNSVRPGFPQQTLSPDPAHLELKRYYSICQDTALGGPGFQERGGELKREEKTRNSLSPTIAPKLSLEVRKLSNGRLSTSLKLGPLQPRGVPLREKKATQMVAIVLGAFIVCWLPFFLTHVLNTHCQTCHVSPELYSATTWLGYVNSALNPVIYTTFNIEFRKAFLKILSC
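Cells at 1500/well, incubated overnight, then treated with pinned compounds (dopamine as control) for 90 min at 37 degrees C. DiscoveRx reagent added for 30 - 60 minutes at room temperature; luminescence read.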
D1 PAM: Potentiators of Human D1 Dopamine Receptor: qHTS; potentiation, % at 10 µM; AID 504651, 2011; HEK293 TREx D1 cells, calcium flux, dopamine EC20 potentiation; hit rate 0.036% among 360,000; in the data active = potentiation above about 30%; note: 0% is about no effect
D1 agonist: Allosteric Agonists of the Human D1 Dopamine Receptor: qHTS. activation, % at 2 µM. HEK293 T-REx D1 cells, calcium flux, agonist mode. hit rate 1% among 360,000. AID 504660, 2011. D(1A) dopamine receptor (Homo sapiens), P21728; in the data active = activation above about 30%; note: 0% is about no effect
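Inducible HEK293 T-REx D1 cells, force-coupled to calcium signalling, were plated at 4000 cells/well with tetracycline and held overnight at 30 C. After no-wash calcium dye loading, compound-evoked calcium rise over 180 s flagged agonists.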
D1 antagonist: Antagonist of Human D 1 Dopamine Receptor: qHTS | HEK293 TREx D1 cells, calcium flux, dopamine EC80; active compounds read low | activity change, negative = inhibition, % at 10 µM | hit rate 3.2% among 360,000; in the data active = activity change below about -30%; note: % is set by controls: 0 for no effect and ±100 for the full control effect
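Kinetic fluorescence of a calcium dye serves as the read-out. D1-expressing Hek293 Trex cells, induced overnight at 30 C, are exposed to compound for 180 s before an EC80 dopamine addition, then read 180 s further.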
D3 antag: qHTS of D3 Dopamine Receptor Antagonist: qHTS; max response, negative = inhibition, %; D3R cells, DiscoveRx beta-arrestin luminescence, antagonist mode; active compounds read low; D(3) dopamine receptor (Homo sapiens), P35462; hit rate 2.5% among 360,000; in the data active = max response below about -50%; inconclusive = no clear call, values can overlap the other calls; note: % is set by controls: 0 for no effect and ±100 for the full control effect
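Cells plated overnight at 1500 cells/well, then exposed to library compounds with dopamine controls for 90 minutes at 37 degrees C. DiscoveRx reagent added for 30–60 minutes at room temperature; luminescence read, quantitative HTS format.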
* marks the source's active call; other numbers are inactive results; ? = inconclusive; · = no result shown. In the library only some 6% were active in any assay of this set; here they are far more common.

SMILES | DRD3 agonist | D1 PAM | D1 agonist | D1 antagonist | D3 antag
Cc1cc(CNC(=O)CC2C(=O)NCCN2Cc2ccccc2)nn1C (configuration not stated) | 3 | 0 | 1 | 0 | 0
O=C(Nc1nnc(S(=O)(=O)N2CCCCC2)s1)c1cccc(Br)c1 | 0 | -4 | 30* | -5 | 25
O=[N+]([O-])c1ccc(/C=N/N=C/c2ccc([N+](=O)[O-])o2)o1 | -35 | -4 | 0 | -16 | -81*
COc1ccc(-c2nc(CSCC(=O)N3CCN(c4cccc(C)c4C)CC3)c(C)o2)cc1OC | 5 | -1 | -1 | -1 | ·
CC1CCN(CCCn2c(=S)[nH]c3ccc(N4CCOCC4)cc3c2=O)CC1 | -55 | 0 | 1 | 11 | -81*
O=C(COc1cccc(Cl)c1)NCC(c1cccs1)N1CCOCC1 (configuration not stated) | -4 | -6 | 1 | -35* | 0
NC(=O)CC(NC(=O)Cc1ccc(Br)cc1)c1ccc(N2CCC(Br)CC2)c([N+](=O)[O-])c1 (configuration not stated) | -24 | -1 | 2 | 15 | -28
CCN1CCN(c2nc(Nc3ccccc3F)nc(N)c2[N+](=O)[O-])CC1 | -17 | -3 | 2 | 2 | -63*
CCCCn1c(CNC(=O)C23CC4CC(CC(C4)C2)C3)nnc1SCC(=O)Nc1ccc(F)cc1 | 3 | 1 | 1 | 16 | ·
O=C(CCCn1nnnc1CN1CCOCC1)N1CCC(c2ccccc2F)C1 (configuration not stated) | -2 | 1 | 4 | 10 | 10
COc1ccc(-c2ccc3c(c2)O[C@H](CN(C)C(=O)Nc2ccccc2F)[C@@H](C)CN([C@H](C)CO)S3(=O)=O)cc1 | -8 | · | · | · | -7
Cc1c(C(=O)NC(=S)Nc2cccnc2)cccc1[N+](=O)[O-] | -14 | -11 | 2 | 4 | -65*
CN1CCC(OC(=O)COc2ccc(C(C)(C)C)cc2)CC1 | -58 | 0 | 4 | 9 | -56*
COc1ccc(-c2cc(CCCC(=O)NCCc3ccc(OC)cc3OC)no2)cc1 | 16 | -8 | 21 | -44* | 33
COCc1nnc(NS(=O)(=O)c2ccc([N+](=O)[O-])cc2)s1 | -3 | -2 | 1 | -7 | -58*
COc1ccc(NC(=S)NNC(=O)COc2ccc(Cl)cc2Cl)cc1 | 3 | -4 | 44* | -4 | -16
COc1ccc(CCNC(=O)Cn2c(=O)n(-c3cc(F)ccc3F)c(=O)c3sccc32)cc1OC | 8 | -3 | 0 | -1 | 172
COc1cc(NC(=O)CCN2CCN(c3ccccc3OC)CC2)cc(OC)c1 | -3 | · | · | · | -99*
CC1CCN(c2nc3ccc(C(=O)N4CCN(Cc5ccc6c(c5)OCO6)CC4)cc3s2)CC1 | -4 | · | 3 | -31* | 1
COc1ccc(-c2nnc(SCC(=O)N(C)Cc3ccccc3)o2)cc1OC | 4 | -3 | 16 | -4 | ·
Cc1cc(C)cc(OC(=O)CS(=O)c2ccc(C(F)(F)F)cc2[N+](=O)[O-])c1 (configuration not stated) | -9 | -6 | 1 | -17 | -73*
O=S(=O)(Nc1cccc2ccccc12)c1cccc2ccccc12 | · | -6 | 3 | -43* | ·
COc1cccc(/C=N/NC(=O)NC23CC4CC(CC(C4)C2)C3)c1O | -16 | · | · | · | -62*
COC(=O)Cc1ccc(NC(=O)c2ccc(Br)o2)cc1 | -1 | -5 | -1 | -11 | -22
COc1ccc(NS(=O)(=O)c2ccc(C(=O)N(C)Cc3cccs3)cc2)cc1 | 0 | 2 | 60* | -35* | 6
SMILES | DRD3 agonist | D1 PAM | D1 agonist | D1 antagonist | D3 antag
O=C(c1ccc(N2CCCC2=O)cc1)N1CCN(c2ccc(Cl)cc2)CC1 | 17 | -8 | 4 | 6 | 27
Cc1cccc(NC(=O)CSc2nc3ccc(NC(=O)COc4ccc(Cl)cc4)cc3s2)c1 | 0 | -1 | 11 | -32* | ·
CCN(CC)CCCOc1ccc(C)cc1Br | 1 | -9 | 4 | -38* | -75*
Nc1nc(NCc2ccco2)nc(N2CCN(Cc3ccccc3)CC2)c1[N+](=O)[O-] | -14 | -6 | 1 | -9 | -79*
O=C(NCCNC1CCC(c2ccccc2)CC1)c1ccc(F)cc1 (configuration not stated) | -35 | -10 | 52* | -37* | -92*
OCCN1CCN(CC/C=C2/c3ccccc3Sc3ccc(Cl)cc32)CC1 | 0 | -5 | 27 | -100* | -12
Cc1cccc(OCC(=O)NNC(=O)c2cc3ccccc3oc2=O)c1 | -1 | -7 | 3 | -4 | 20
C(=C\c1ccccc1)/CN1CCN(C(c2ccccc2)c2nnnn2Cc2ccccc2)CC1 (configuration not stated) | -18 | · | · | · | -71*
Fc1ccc(-n2ncc3c(Nc4cccc(Cl)c4)ncnc32)cc1 | 12 | -3 | 4 | -8 | ·
O=C(CSc1ccccn1)Nc1ccc(NC(=O)CSc2ccccn2)cc1 | 5 | 1 | 0 | -14 | 5
N#C/C(=C\c1ccc(Cl)c([N+](=O)[O-])c1)c1ccccn1 | -12 | -8 | -2 | · | -55*
C=CCc1ccccc1OCC(O)CN1CCN(c2ccccc2F)CC1 (configuration not stated) | 28 | -20 | 7 | -61* | ?
COc1cccc(Nc2sc(C(=O)c3ccc4c(c3)OCO4)c(N)c2S(=O)(=O)c2ccccc2)c1 | -10 | 4 | 30 | 3 | ·
CC(C)C(=O)NCCSc1c[nH]c2ccccc12 | -1 | -10 | 0 | -87* | 0
O=C(CCN1CCN(c2ccccc2)CC1)Nc1nccs1 | 12 | 1 | 3 | -2 | -64*
COc1ccccc1N1CCN(CC(O)c2c(C)[nH]c3ccccc23)CC1 (configuration not stated) | -6 | -3 | 4 | -7 | -79*
CCOc1ccc(CNC(=O)c2ccc(-c3nc(CS(=O)(=O)c4ccccc4)c(C)o3)cc2)cc1 | -16 | 2 | 1 | -3 | ·
COc1ccc(F)cc1C(=O)C1CCCN(Cc2ccc(Sc3nncn3C)o2)C1 (configuration not stated) | -13 | -2 | 0 | -3 | ?
COc1ccc(Nc2oc(-c3cccs3)nc2C#N)cc1 | 5 | -10 | 2 | -43* | 0
CC(=O)/C(=N\Nc1cccc(Cl)c1)Sc1nnc(-c2ccccc2)n1-c1ccccc1 | -20 | -3 | 1 | 1 | -54*

Compound activity: PubChem BioAssay, National Center for Advancing Translational Sciences (NCATS)
